According to PubChem BioAssay (Tox21):
Unmarked numbers belong to inactive results. Inconclusive results are not listed. Entries that show only a call come without a potency. Calls of active or inactive are those of the source. Unless noted, the call rests on the fitted dose curve.

How the values were obtained:
[1] = qHTS assay to identify small molecule antagonists of the sonic hedgehog signaling (Shh) pathway (AID 1259369); further: nearly all actives have a fitted effect of over 45% in size
Outline: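 Read-out is luminescence from a firefly luciferase gene controlled by the Gli1 response element, in 3T3Gli1-Luc cells pre-incubated 4hr then exposed to compounds and conditioned medium for 24hr.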

[2] = molecular target: Estrogen receptor beta (Homo sapiens) (UniProt Q92731); test: qHTS assay to identify small molecule agonists of the estrogen receptor beta (ER-beta) signaling pathway (AID 1259377; active means well fitted activation curve with a large enough effect in the signal ratio in the repeat runs, not every such curve was filed as active; the % refers to the signal ratio)
Outline: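 Ratiometric beta-lactamase FRET read-out came after 2 h substrate loading at room temperature. It followed 16 h compound treatment at 37C of GripTite HEK293T cells carrying a UAS-bla reporter, plated in 2% charcoal-stripped FBS medium.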

[3] = molecular target: Estrogen receptor beta (Homo sapiens) (UniProt Q92731); test: qHTS assay to identify small molecule antagonists of the estrogen receptor beta (ER-beta) signaling pathway (AID 1259378; active means well fitted inhibition curve with a large enough effect in the signal ratio in the repeat runs, not every such curve was filed as active; the % refers to the signal ratio)
Outline: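 ER-beta-UAS-bla HEK293T (GripTite) cells in 2% charcoal-stripped FBS medium were preincubated 6 hr at 37C, dosed with compound, then stimulated with 1 nM E2 (final) for 16 hr; beta-lactamase reporter read by B/G FRET fluorescence after 2 hr substrate loading.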

[4] = qHTS assay to identify small molecule agonists of the androgen receptor (AR) signaling pathway in the presence of an antagonist - cell viability counter screen (AID 1259379; active means well fitted curve in the direction sought with a large enough effect in the repeat runs; an effect the other way counts as inactive or inconclusive;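 further: MDA-kb2 human breast cancer cells carrying an MMTV luciferase reporter; series mostly up to about 92 µM; nearly all actives have a fitted effect of over 25% in size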)
Outline: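 Each compound was tested at 15 concentrations on MDA-kb2 cells in the presence of 3.0uM nilutamide. Viability was measured by CellTiter-Fluor fluorescence after a 16 hr incubation at 37C in a CO2-free atmosphere.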

[5] = qHTS assay to identify small molecule agonists of the estrogen receptor beta (ER-beta) signaling pathway - cell viability counter screen (AID 1259380; active means well fitted curve in the direction sought with a large enough effect in the repeat runs; an effect the other way counts as inactive or inconclusive; further: nearly all actives have a fitted effect of over 30% in size; further: potency means the concentration at half of the fitted maximal effect)
Outline: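 Compounds dissolved in DMSO were pin-transferred onto ER-beta-UAS-bla HEK293T cells that had settled 6 hr, and exposure ran 16 hr at 37C. Following the reporter read, CellTiter-Glo luminescence after 30 min at room temperature indicated cytotoxicity.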

[6] = qHTS assay to identify small molecule antagonists of the estrogen receptor beta (ER-beta) signaling pathway - cell viability counter screen (AID 1259382; active means well fitted curve in the direction sought with a large enough effect in the repeat runs; an effect the other way counts as inactive or inconclusive; further: series mostly up to about 92 µM; nearly all actives have a fitted effect of over 55% in size)
Outline: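 CellTiter-Glo ATP luminescence measured after the LiveBLAzer read in the same wells; ER-beta-UAS-bla HEK293T cells, 16 hr compound treatment with 1nM 17-beta-estradiol agonist at 37C, 5% CO2.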

[7] = molecular target: Estrogen receptor (Homo sapiens) (UniProt P03372); test: qHTS assay to identify small molecule agonists of the estrogen receptor alpha (ER-alpha) signaling pathway in the presence of an antagonist (AID 1259383); further: top concentration of the series differs between compounds; nearly all actives have a fitted effect of over 15% in size
Outline: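 Luminescent ERE-luciferase reporter, VM7Luc4E2 cells (endogenous ER-alpha); 10.0nM ICI-182,780 final; 15-point compound titration; 22hr at 37C; ONE-Glo, 30min RT.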

[8] = qHTS assay to identify small molecule agonists or antagonists of the thyroid stimulating hormone receptor (TSHR) signaling pathway - wild type cell line counter screen (AID 1259384)
Outline: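 Wild-type HEK293 cells were plated 18 h at 37 C/5% CO2, pin-dosed with compound plus Ro20-1724 medium, held 30 min at room temperature, then given cAMP-d2 and anti-cAMP-cryptate; fluorescence was read after 1 h. Fifteen concentrations, triplicate.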

[9] = molecular target: Thyrotropin receptor (Homo sapiens) (UniProt P16473); test: qHTS assay to identify small molecule antagonists of the thyroid stimulating hormone receptor (TSHR) signaling pathway (AID 1259385); further: nearly all actives have a fitted effect of over 20% in size
Outline: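 TSHR-HEK293 cells were plated and held 18 h at 37C/5% CO2, then given compound plus Ro20-1724 and stimulated with TSH at 1.5 ng/mL final. After 30 min at room temperature, cAMP was detected with cAMP-d2/anti-cAMP-cryptate (1 h) by fluorescence.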

[10] = qHTS assay to identify small molecule agonists of the estrogen receptor alpha (ER-alpha) signaling pathway in the presence of an antagonist - cell viability counter screen (AID 1259386; active means well fitted curve in the direction sought with a large enough effect in the repeat runs; an effect the other way counts as inactive or inconclusive;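 further: series mostly up to about 92 µM; cells exposed to compounds for 22 h at 37 °C before the viability read; nearly all actives have a fitted effect of over 30% in size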)
Outline: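 Using estrogen-depleted VM7Luc4E2 cells, the 15-concentration compound series was applied together with 10.0nM ICI-182,780 and incubated 22hr at 37C/5% CO2. Cell viability was then scored by CellTiter-Fluor.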

[11] = molecular target: Progesterone receptor (Homo sapiens) (UniProt P06401); test: qHTS assay to identify small molecule agonists of the progesterone receptor (PR) signaling pathway (AID 1346784); further: nearly all actives have a fitted effect of over 30% in size
Outline: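 Agonist qHTS: compounds pinned onto 3,000 PR-UAS-bla HEK 293T cells per well in charcoal-stripped serum medium, 16hr at 37C, then beta-lactamase activity measured by LiveBLAzer FRET fluorescence after 2 hours at room temperature.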

[12] = molecular target: Progesterone receptor (Homo sapiens) (UniProt P06401); test: qHTS assay to identify small molecule antagonists of the progesterone receptor (PR) signaling pathway (AID 1346795; active means well fitted inhibition curve with a large enough effect in the signal ratio in the repeat runs, not every such curve was filed as active; the % refers to the signal ratio)
Outline: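 Antagonist mode with agonist R5020 at 1 nM final and 16 hr incubation at 37C. Reporter was beta-lactamase driven by UAS in HEK293T (PR-UAS-bla), 2% charcoal-stripped serum; signal from LiveBLAzer FRET substrate, 2 hr at room temperature.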

[13] = qHTS assay to identify small molecule antagonists of the progesterone receptor (PR) signaling pathway - cell viability counter screen (AID 1346798; active means well fitted curve in the direction sought with a large enough effect in the repeat runs; an effect the other way counts as inactive or inconclusive; further: series mostly up to about 92 µM; nearly all actives have a fitted effect of over 50% in size)
Outline: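 Cytotoxicity read as CellTiter-Glo luminescence (30 min, room temperature) in the same wells as the beta-lactamase readout. HEK293T PR-UAS-bla cells in charcoal-stripped 2% FBS received compound and R5020, then 16 h at 37C, 5% CO2.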

[14] = qHTS assay to identify small molecule agonists of the progesterone receptor (PR) signaling pathway - cell viability counter screen (AID 1346799); further: nearly all actives have a fitted effect of over 45% in size
Outline: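 Cytotoxicity measured by CellTiter-Glo luminescence (30 min, RT) in the same wells as the PR beta-lactamase agonist read. Those HEK293T cells had 16 h compound treatment at 37 C in 2% charcoal-stripped FBS medium.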

[15] = qHTS assay to identify small molecule antagonists of the TGF-beta/Smad signaling pathway - cell viability counter screen (AID 1346824; active means well fitted curve in the direction sought with a large enough effect in the repeat runs; an effect the other way counts as inactive or inconclusive; further: nearly all actives have a fitted effect of over 50% in size)
Outline: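 SBE-bla HEK 293T cells were plated overnight at 37 C, then given compounds in DMSO plus TGF-beta1 (added as 0.25 ng/mL solution) for 5 hr. After the bla read, CellTiter-Glo was added to the same wells and luminescence read after 30 min at room temperature.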

[16] = qHTS assay to identify small molecule agonists of the TGF-beta/Smad signaling pathway - cell viability counter screen (AID 1346829; active means well fitted curve in the direction sought with a large enough effect in the repeat runs; an effect the other way counts as inactive or inconclusive; further: top concentration of the series differs between compounds; nearly all actives have a fitted effect of over 45% in size)
Outline: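 CellTiter-Glo luminescence readout; SBE-bla HEK 293T cells, overnight plating, compound 5 hr at 37 C/5% CO2, then bla substrate 2 hr RT, then CellTiter-Glo 30 min RT.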

[17] = molecular target: Thyrotropin-releasing hormone receptor (Homo sapiens) (UniProt P34981); test: qHTS assay to identify small molecule antagonists of the thyrotropin-releasing hormone receptor (TRHR) signaling pathway (AID 1346877; active means well fitted inhibition curve with a large enough effect in the repeat runs, not every such curve was filed as active; further: series mostly up to about 51 µM)
Outline: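 Calcium signal in dye-loaded TRHR/HEK293 cells; compounds added 5 min before TRH (1 nM final); fluorescence monitored 3 min at 1 s steps.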

[18] = molecular target: Thyrotropin-releasing hormone receptor (Homo sapiens) (UniProt P34981); test: qHTS assay to identify small molecule agonists of the thyrotropin-releasing hormone receptor (TRHR) signaling pathway (AID 1346891); further: series mostly up to about 58 µM
Outline: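 Agonist-mode intracellular calcium readout: kinetic fluorescence over 3 min at 1 s intervals after compound addition to TRHR-HEK293 cells (18 h seeded, 2 h dye-loaded at 37 C). Fifteen concentrations, triplicates.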

[19] = qHTS assay to identify small molecule agonists of the TGF-beta/Smad signaling pathway (AID 1346859; active means well fitted activation curve with a large enough effect in the signal ratio in the repeat runs, not every such curve was filed as active; the % refers to the signal ratio; further: series mostly up to about 77 µM)
Outline: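 Fluorescence (ex 405 nm; em 460 and 530 nm) was read 2 h after LiveBLAzer FRET substrate at RT. The preceding compound treatment of overnight-plated SBE-bla HEK293T cells lasted 5 h at 37 C.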

[20] = molecular target: Androgen receptor (Homo sapiens) (UniProt P10275); test: qHTS assay to identify small molecule agonists of the androgen receptor (AR) signaling pathway in the presence of an antagonist (AID 1259381); further: nearly all actives have a fitted effect of over 15% in size
Outline: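 Plated MDA-kb2 cells (3,000/well) were pre-incubated 5hr, given nilutamide (3.0uM final) or buffer, then dosed with compounds in DMSO at 15 concentrations. Luciferase activity was quantified by luminescence after 16hr at 37C.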

Chain of Estrogen receptor beta (Homo sapiens) (Q92731 whole entry, looked up): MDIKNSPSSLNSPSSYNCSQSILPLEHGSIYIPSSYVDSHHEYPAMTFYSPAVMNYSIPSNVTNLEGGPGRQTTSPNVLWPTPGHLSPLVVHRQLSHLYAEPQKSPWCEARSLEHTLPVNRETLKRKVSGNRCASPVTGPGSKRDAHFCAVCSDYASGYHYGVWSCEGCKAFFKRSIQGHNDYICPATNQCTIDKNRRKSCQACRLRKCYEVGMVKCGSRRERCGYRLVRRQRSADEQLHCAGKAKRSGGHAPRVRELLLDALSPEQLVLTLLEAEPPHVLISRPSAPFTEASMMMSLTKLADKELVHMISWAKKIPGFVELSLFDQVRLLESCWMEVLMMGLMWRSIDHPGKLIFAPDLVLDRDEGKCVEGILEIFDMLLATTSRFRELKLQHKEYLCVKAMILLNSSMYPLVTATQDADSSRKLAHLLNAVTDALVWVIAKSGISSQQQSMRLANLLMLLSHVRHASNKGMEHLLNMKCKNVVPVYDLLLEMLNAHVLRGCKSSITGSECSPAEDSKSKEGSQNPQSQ
Chain of Estrogen receptor (Homo sapiens) (P03372 whole entry, looked up): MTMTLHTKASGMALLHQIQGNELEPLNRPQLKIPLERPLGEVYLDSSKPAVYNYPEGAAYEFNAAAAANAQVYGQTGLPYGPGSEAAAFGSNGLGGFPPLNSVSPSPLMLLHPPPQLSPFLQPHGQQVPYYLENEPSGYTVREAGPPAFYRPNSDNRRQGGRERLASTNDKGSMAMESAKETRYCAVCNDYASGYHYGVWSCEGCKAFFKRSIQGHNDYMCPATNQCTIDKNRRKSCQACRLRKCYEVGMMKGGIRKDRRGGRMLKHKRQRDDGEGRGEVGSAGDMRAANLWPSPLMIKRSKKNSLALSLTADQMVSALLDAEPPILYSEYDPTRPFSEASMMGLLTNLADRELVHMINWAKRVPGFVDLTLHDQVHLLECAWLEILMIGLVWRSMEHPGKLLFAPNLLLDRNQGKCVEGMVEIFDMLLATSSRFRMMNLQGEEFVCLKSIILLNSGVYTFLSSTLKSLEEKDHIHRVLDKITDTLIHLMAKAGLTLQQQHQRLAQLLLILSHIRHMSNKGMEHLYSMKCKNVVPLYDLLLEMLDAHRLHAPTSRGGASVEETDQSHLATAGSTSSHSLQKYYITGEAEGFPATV
Chain of Thyrotropin receptor (Homo sapiens) (P16473 whole entry, looked up): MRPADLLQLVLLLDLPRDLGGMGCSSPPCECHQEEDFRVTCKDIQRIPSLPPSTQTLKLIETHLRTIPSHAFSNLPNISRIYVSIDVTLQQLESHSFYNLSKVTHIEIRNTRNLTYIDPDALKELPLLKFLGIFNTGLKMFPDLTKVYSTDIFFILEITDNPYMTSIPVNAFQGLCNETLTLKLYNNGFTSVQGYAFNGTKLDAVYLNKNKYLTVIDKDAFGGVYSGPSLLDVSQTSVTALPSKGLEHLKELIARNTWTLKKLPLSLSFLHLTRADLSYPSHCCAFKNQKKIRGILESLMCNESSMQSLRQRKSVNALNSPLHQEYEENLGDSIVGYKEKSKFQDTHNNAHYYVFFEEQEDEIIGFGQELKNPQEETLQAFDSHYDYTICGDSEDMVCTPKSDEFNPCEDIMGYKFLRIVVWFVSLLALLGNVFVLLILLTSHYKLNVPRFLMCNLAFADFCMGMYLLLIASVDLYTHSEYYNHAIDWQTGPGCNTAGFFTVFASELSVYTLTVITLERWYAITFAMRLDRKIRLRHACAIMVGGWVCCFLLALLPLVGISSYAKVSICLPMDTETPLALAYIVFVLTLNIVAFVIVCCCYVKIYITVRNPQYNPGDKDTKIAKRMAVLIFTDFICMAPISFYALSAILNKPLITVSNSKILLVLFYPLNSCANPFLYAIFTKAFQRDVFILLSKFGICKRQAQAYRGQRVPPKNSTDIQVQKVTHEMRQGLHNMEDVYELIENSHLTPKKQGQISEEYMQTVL
Chain of Progesterone receptor (Homo sapiens) (P06401 whole entry, looked up): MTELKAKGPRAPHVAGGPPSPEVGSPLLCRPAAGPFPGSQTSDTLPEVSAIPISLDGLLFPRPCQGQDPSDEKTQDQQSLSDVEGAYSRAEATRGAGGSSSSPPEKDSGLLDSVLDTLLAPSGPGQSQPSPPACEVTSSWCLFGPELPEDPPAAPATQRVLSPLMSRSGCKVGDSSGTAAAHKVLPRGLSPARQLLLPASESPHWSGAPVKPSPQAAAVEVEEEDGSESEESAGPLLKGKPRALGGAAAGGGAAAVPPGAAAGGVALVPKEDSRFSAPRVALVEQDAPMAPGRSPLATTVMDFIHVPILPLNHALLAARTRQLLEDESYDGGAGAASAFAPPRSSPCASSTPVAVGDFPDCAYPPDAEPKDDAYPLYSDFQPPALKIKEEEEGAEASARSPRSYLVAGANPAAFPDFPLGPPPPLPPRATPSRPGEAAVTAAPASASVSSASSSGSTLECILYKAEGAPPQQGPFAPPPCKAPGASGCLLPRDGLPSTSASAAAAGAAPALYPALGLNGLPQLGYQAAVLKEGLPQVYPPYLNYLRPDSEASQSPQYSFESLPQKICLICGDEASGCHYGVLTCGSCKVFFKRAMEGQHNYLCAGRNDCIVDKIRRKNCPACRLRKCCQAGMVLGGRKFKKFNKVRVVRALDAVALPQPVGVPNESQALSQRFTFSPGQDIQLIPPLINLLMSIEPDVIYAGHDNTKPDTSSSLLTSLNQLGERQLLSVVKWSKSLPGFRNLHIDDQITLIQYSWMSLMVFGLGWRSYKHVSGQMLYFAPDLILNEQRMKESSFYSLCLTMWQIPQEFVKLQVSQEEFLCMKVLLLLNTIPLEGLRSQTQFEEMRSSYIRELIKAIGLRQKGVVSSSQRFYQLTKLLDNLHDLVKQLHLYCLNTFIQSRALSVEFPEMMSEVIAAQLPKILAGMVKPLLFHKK
Chain of Thyrotropin-releasing hormone receptor (Homo sapiens) (P34981 whole entry, looked up): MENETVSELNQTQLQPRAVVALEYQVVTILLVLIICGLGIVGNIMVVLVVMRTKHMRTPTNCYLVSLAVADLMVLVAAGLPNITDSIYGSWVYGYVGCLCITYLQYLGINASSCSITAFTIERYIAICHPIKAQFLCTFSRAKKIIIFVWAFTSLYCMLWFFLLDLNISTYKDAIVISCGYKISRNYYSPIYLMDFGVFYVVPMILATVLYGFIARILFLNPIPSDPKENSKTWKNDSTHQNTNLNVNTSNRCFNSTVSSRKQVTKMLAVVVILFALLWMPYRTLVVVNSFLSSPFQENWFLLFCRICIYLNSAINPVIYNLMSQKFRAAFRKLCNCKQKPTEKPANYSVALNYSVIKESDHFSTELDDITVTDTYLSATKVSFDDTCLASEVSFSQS
Chain of Androgen receptor (Homo sapiens) (P10275 whole entry, looked up): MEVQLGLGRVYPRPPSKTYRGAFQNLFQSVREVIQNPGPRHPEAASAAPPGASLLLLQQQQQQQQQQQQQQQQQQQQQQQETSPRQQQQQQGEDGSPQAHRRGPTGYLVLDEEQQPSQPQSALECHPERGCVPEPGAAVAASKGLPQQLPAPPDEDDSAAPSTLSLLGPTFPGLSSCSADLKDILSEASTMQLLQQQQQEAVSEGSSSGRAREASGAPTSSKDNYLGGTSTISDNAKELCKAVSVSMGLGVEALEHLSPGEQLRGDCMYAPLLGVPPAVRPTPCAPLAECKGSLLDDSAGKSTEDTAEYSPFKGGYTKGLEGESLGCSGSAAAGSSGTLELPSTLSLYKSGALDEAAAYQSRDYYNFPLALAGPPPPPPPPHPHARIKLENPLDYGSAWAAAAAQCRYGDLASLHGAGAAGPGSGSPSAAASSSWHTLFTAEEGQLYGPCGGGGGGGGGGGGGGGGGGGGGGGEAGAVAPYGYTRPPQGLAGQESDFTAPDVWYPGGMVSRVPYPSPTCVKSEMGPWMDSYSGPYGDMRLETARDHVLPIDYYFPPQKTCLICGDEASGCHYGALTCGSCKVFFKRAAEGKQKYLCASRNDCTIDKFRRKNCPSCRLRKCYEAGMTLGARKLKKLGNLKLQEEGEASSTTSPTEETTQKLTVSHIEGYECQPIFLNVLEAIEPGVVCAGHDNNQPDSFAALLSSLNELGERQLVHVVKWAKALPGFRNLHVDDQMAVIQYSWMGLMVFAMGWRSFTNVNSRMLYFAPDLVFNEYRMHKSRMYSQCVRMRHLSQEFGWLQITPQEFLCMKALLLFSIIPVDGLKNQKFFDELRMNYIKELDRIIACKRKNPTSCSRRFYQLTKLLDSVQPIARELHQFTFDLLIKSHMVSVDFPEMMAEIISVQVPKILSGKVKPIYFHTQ

SMILES	Potency [1]	Potency [2]	Potency [3]	Potency [4]	Potency [5]	Potency [6]	Potency [7]	Potency [8]	Potency [9]	Potency [10]	outcome [11]	Potency [12]	Potency [13]	Potency [14]	Potency [15]	Potency [16]	outcome [17]	Potency [18]	outcome [19]	Potency [20]
CC1=CC(=O)/C(=C(/C)O)C(=O)O1	inactive	inactive	inactive	inactive	inactive	inactive	inactive	inactive	inactive	inactive	inactive	inactive	inactive	inactive	inactive	inactive	inactive	inactive	–	–
CCN(CC)CCNC(C(=O)OCCC(C)C)c1ccccc1 (stereo unspecified)	inactive	inactive	inactive	inactive	–	inactive	inactive	inactive	inactive	inactive	inactive	inactive	inactive	–	inactive	inactive	inactive	inactive	inactive	–
N=C(N=C(N)N)N1CCOCC1	inactive	inactive	inactive	inactive	–	inactive	inactive	inactive	inactive	inactive	inactive	inactive	inactive	inactive	inactive	inactive	–	–	inactive	–
CCCC(C)C	inactive	inactive	inactive	inactive	61.8 µM (active)	inactive	inactive	–	inactive	–	inactive	inactive	–	–	inactive	inactive	inactive	inactive	inactive	–
CCOc1nc2cccc(C(=O)O)c2n1Cc1ccc(-c2ccccc2-c2nn[nH]n2)cc1	inactive	inactive	inactive	inactive	–	inactive	inactive	inactive	–	–	inactive	inactive	–	inactive	inactive	inactive	–	–	inactive	inactive
CNS(=O)(=O)Cc1ccc2[nH]cc(CCN(C)C)c2c1	inactive	inactive	inactive	inactive	inactive	inactive	–	–	–	inactive	inactive	–	inactive	inactive	inactive	inactive	inactive	inactive	inactive	–
CCCCCc1ccc(N)cc1	inactive	inactive	inactive	inactive	–	inactive	inactive	inactive	inactive	–	inactive	inactive	–	inactive	inactive	inactive	inactive	inactive	inactive	–
CCCCOc1cc(C(=O)OCCN(CC)CC)ccc1N	inactive	inactive	inactive	inactive	inactive	inactive	inactive	–	–	–	inactive	inactive	–	inactive	inactive	inactive	inactive	inactive	inactive	–
